# Assay outcomes: PubChem, The Scripps Research Institute Molecular Screening Center
# An excerpt weighted towards active compounds, which were near 3.4% of everything screened.
# FBW7 activator: activators of human E3 ligase FBW7; Q969H0; AlphaScreen FBW7–phospho-cyclin E peptide binding, activator screen; normalized activity (activation), % at 26.1 µM; actives 0.13% (n = 650,000); AID 1259310; in the data active means normalized activity above about 1.9%;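 further: purified mutant Fbw7 with reduced substrate affinity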
# GPR151 activ: human GPR151 activation | PathHunter beta-arrestin GPR151 cells, luminescence | actives 1% (n = 650,000) | AID 1508602 | activation, % at 11.2 µM | Q8TDV0; in the data active means activation above about 4.9%;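 further: 0% = median of compound wells and 100% = cells with positive control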
# TEAD-YAP inh: TEAD-YAP interaction inhibition; HEK-TIYL cells, TEAD-Gal4/YAP UAS-luciferase luminescence; inhibition, % at 9.12 µM; actives 1.4% (n = 640,000); AID 1259422; in the data active means inhibition above about 32%;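 further: 0% = median of test compound wells and 100% = reference inhibitor wells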
# MITF inh: blocks human microphthalmia-associated transcription factor; AlphaScreen MITF homodimerization, bead proximity signal; AID 1259374; O75030; actives 0.91% (n = 650,000); inhibition, % at 2.6 µM; in the data active means inhibition above about 50%;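 further: 0% = vehicle wells with protein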
# Target sequence (O75030 whole entry, looked up): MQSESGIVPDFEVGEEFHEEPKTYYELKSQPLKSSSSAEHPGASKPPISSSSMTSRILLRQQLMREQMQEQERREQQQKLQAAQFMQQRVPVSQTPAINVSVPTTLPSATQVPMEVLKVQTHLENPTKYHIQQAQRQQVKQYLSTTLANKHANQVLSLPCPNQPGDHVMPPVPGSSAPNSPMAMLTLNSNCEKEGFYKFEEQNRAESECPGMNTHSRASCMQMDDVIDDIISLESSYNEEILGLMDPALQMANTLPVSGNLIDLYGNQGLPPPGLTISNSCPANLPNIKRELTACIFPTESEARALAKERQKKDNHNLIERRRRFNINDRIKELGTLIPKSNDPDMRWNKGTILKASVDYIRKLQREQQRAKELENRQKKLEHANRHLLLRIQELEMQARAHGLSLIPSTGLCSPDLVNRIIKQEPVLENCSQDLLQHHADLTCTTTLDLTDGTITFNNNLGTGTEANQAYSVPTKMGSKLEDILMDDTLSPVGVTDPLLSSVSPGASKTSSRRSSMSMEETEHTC
# GPR151 confirm: human GPR151 activation, confirmation screen; shares compounds with GPR151 activ; GPR151 PathHunter beta-arrestin cells, luminescence, 90 min; % of EA-reagent control over plate median; activation, % at 11.2 µM; 6,700 tested, under 10 active; AID 1508609;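 active means mean percent activation across replicates above the confirmation screen cutoff of 4.91%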
# GPR119 ag: GPR119 activation, counter-screen for GPR151 activators | shares compounds with GPR151 activ | activation, % at 11.2 µM | actives 0.3% (n = 6,700) | GPR119 PathHunter beta-arrestin cells, luminescence, 90 min; 0 = compound-well median, 100 = enzyme-acceptor control;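 active means mean percent activation in the counterscreen above 29.09%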;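 further: counterscreen on off-target GPR119 to flag nonselective hits from the GPR151 activator screen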
# The depositor's hits bear a star; . = not tested or not shown; ! = not confirmed by another sample.
SMILES,FBW7 activator,GPR151 activ,TEAD-YAP inh,MITF inh,GPR151 confirm,GPR119 ag
CC(=O)C(Cc1ccccc1)NC(=O)CN1C(=O)c2ccccc2C1=O (configuration not stated),0,0,6,2,.,.
c1csc(-c2[nH]ncc2CNC2CCCCC2)c1,0,5.1*,3,-3,-1,-16
Fc1cccc(-c2cnc3c(Nc4ccc5[nH]ccc5c4)nccn23)c1,0,-3,13,-22,.,.
CN(C)CCCN(Cc1ccc2c(c1)OCO2)C(=O)NC1CCCCC1,0,5.2*,-1,6,0,-3
CCCNC(=O)Cc1csc(SCc2ccc(Cl)cc2)n1,0,1,8,-82,.,.
COc1cccc(C(=O)N2CCN(Cc3ccccc3[N+](=O)[O-])CC2)c1,0,0,-3,48,.,.
CCOC(=O)C1=C(N)N(c2ccc(Cl)cc2)C2=C(C(=O)CC(C)(C)C2)C1c1ccc(CC)cc1 (configuration not stated),0,2,16,-2,.,.
Cc1ccc(Nc2nc(N(C)C)nc3c2cnn3C)cc1C,0,6.2*,-10,10,3,9
C=CCn1cc(/C=c2\sc3n(c2=O)C(c2ccc(OC)cc2)C(C(=O)OCC)=C(C)N=3)c2ccccc21 (configuration not stated),0,5.0*,-2,-8,-1,-18
CCN1CCN(C(=O)c2nc(-c3cccc(F)c3)n3c2CCCCC3)CC1,0,5.5*,9,2,1,3
CC1=NNC(=O)C1CCC(=O)N/N=C\c1sccc1C (configuration not stated),0,1,-1,-1,.,.
CN1CCN(C(=O)c2ccc(-c3nc4ccc(C(=O)NCCOc5ccccc5)cc4s3)cc2)CC1,0,5.3*,-24,-8,2,3
O=S(=O)(NCCCN1CCOCC1)c1ccc(Cl)cc1,0,2,-4,-16,.,.
O=C(NCCc1nnc2n1CCN(Cc1cccc(F)c1)CC2)C1CCCCC1,0,-1,-2,-3,.,.
CCOC(=O)C1=C(C)N=c2s/c(=C\c3ccc(C(C)C)cc3)c(=O)n2C1c1ccc(OC)cc1 (configuration not stated),0,7.0*,-8,-2,0,-2
S=C(NCCCn1ccnc1)Nc1ccc(Br)cc1,0,5.1*,-5,8,-1,-8
O=P(O)(c1ccccc1)c1nccn1-c1cccnc1,0,-1,8,7,.,.
C=CCN1C(=O)/C(=C\c2cc(C)n(-c3ccccc3)c2C)C(C(=O)OC)=C1C,0,0,8,-20,.,.
Cc1cc(C(F)(F)F)nn1CC(=O)NN1C(=O)c2ccccc2C1=O,0,0,-10,2,.,.
O=C(NCCc1ccc(O)cc1)c1csc(-c2cccs2)n1,0,6.4*,-3,36,0,5
CCCCCOc1ccc(C(=O)Nc2cc(C)on2)cc1,0,-2,-14,6,.,.
COc1cc(SC)ccc1C(=O)NNC(=O)C12CC3CC(CC(C3)C1)C2,0,0,-1,3,.,.
CCCS(=O)(=O)c1ncc(Cl)c(C(=O)Nc2ccc(CC)cc2)n1,0,1,27,5,.,.
COc1ccc(/C(N)=N/OC(=O)c2ccc(C(C)(C)C)cc2)cc1,0,-1,8,11,.,.
Nc1ccn([C@@H]2O[C@H](CO)[C@@H](O)C2(F)F)c(=O)n1,0,8.7*!,-29,-2,0,1
CCn1ccnc1CN(C)Cc1ccc(OCC(O)CN2CCc3ccccc3C2)cc1 (configuration not stated),0,10*,4,0,0,-16
Cc1sc2nc(CSCC(=O)NC3CC3)[nH]c(=O)c2c1C,0,6.1*,-3,-10,0,2
Cc1ccc(CCC(=O)Nc2ccc(Cl)cc2Cl)o1,0,1,-9,14,.,.
CCn1ncc(CNC(=O)c2cc3nc(-c4ccco4)cc(C(F)(F)F)n3n2)c1C,0,5.0*,20,2,1,-1
